Measured values: PubChem BioAssay AID1159580 (chemical genetic matrix, 2015)
The campaign covered roughly 5,500 compounds. About 2,000 (36%) were called active. Roughly 18% stayed inconclusive and do not appear here. No stated cut-off is given here; in the data, active means normalized growth mostly below about 0.91 (no sharp cut-off); inconclusive means no clear call, values can overlap the other calls; inactive means mostly above about 0.92. This is one part of the list.

Experiment: chemical genetic growth profiling, strain panel (AID 1159580);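 further: tested at 20 µM; growth read once vehicle control cultures reached saturation at 30 °C; 1 = growth at the plate median or of vehicle wells; lower values mean less growth of the strain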
Settings: growth OD

Measured: normalized growth

CCCCCN=C(N)N/N=C\c1c[nH]c2ccc(OC)cc12
inactive: S. cerevisiae deletion strains, locus YJR043C, strain POL32, active compounds read low 0.989 | S. cerevisiae deletion strains, locus YJR075W, strain HOC1, active compounds read low 0.996 | S. cerevisiae deletion strains, locus YKL009W, strain mrt4, active compounds read low 0.974 | S. cerevisiae deletion strains, locus YKL068W, active compounds read low 0.993 | S. cerevisiae deletion strains, locus YKL085W, strain MDH1 (second series), active compounds read low 0.956 | S. cerevisiae deletion strains, locus YKL085W, strain MDH1, active compounds read low 0.956 | S. cerevisiae deletion strains, locus YKL160W, strain elf1, active compounds read low 1.01 | S. cerevisiae deletion strains, locus YKL190W, strain CNB1, active compounds read low 1.01 | S. cerevisiae deletion strains, locus YKR001C, strain vps1, active compounds read low 1.03 | S. cerevisiae deletion strains, locus YKR026C, strain gcn3, active compounds read low 1.01 | S. cerevisiae deletion strains, locus YKR091W, strain srl3, active compounds read low 0.992 | S. cerevisiae deletion strains, locus YLL001W, strain dnm1, active compounds read low 1.01 | S. cerevisiae deletion strains, locus YLL026W, active compounds read low 1.01 | S. cerevisiae deletion strains, locus YLL041C, strain sdh2, active compounds read low 1 | S. cerevisiae deletion strains, locus YLR027C, strain aat2, active compounds read low 1 | S. cerevisiae deletion strains, locus YLR039C, strain RIC1, active compounds read low 1.08 | S. cerevisiae deletion strains, locus YLR058C, strain SHM2, active compounds read low 0.99 | S. cerevisiae deletion strains, locus YLR102C, strain apc9, active compounds read low 1.02 | S. cerevisiae deletion strains, locus YLR221C, strain rsa3, active compounds read low 0.986 | S. cerevisiae deletion strains, locus YLR258W, strain gsy2, active compounds read low 0.995 | S. cerevisiae deletion strains, locus YLR262C, strain YPT6 (second series), active compounds read low 1.04 | S. cerevisiae deletion strains, locus YLR262C, strain YPT6, active compounds read low 1.01 | S. cerevisiae deletion strains, locus YLR268W, strain sec22, active compounds read low 0.998 | S. cerevisiae deletion strains, locus YLR320W, strain mms22, active compounds read low 0.98 | S. cerevisiae deletion strains, locus YLR330W, strain CHS5, active compounds read low 1.01 | S. cerevisiae deletion strains, locus YLR342W, strain FKS1 (second series), active compounds read low 0.989 | S. cerevisiae deletion strains, locus YLR342W, strain FKS1, active compounds read low 1.01 | S. cerevisiae deletion strains, locus YLR357W, strain rsc2, active compounds read low 0.975 | S. cerevisiae deletion strains, locus YLR370C, strain arc18, active compounds read low 1 | S. cerevisiae deletion strains, locus YLR371W, strain rom2, active compounds read low 1.03 | S. cerevisiae deletion strains, locus YLR384C, strain iki3, active compounds read low 1.02 | S. cerevisiae deletion strains, locus YLR418C, strain cdc73, active compounds read low 0.993 | S. cerevisiae deletion strains, locus YML016C, strain PPZ1, active compounds read low 1 | S. cerevisiae deletion strains, locus YML032C, strain rad52, active compounds read low 1.02 | S. cerevisiae deletion strains, locus YML120C, strain ndi1, active compounds read low 1.01 | S. cerevisiae deletion strains, locus YML124C, strain tub3, active compounds read low 1.02 | S. cerevisiae deletion strains, locus YMR058W, strain fet3, active compounds read low 1.01 | S. cerevisiae deletion strains, locus YMR078C, strain ctf18, active compounds read low 1.03 | S. cerevisiae deletion strains, locus YMR125W, strain sto1, active compounds read low 0.979 | S. cerevisiae deletion strains, locus YMR129W, active compounds read low 1.01 | S. cerevisiae deletion strains, locus YMR205C, strain PFK2, active compounds read low 0.994 | S. cerevisiae deletion strains, locus YMR223W, strain ubp8, active compounds read low 1.01 | S. cerevisiae deletion strains, locus YMR231W, strain pep5, active compounds read low 1.02 | S. cerevisiae deletion strains, locus YMR263W, strain SAP30, active compounds read low 1.01 | S. cerevisiae deletion strains, locus YMR307W, strain GAS1, active compounds read low 0.973 | S. cerevisiae deletion strains, locus YNL067W, strain RPL9B, active compounds read low 0.998 | S. cerevisiae deletion strains, locus YNL071W, strain lat1, active compounds read low 1 | S. cerevisiae deletion strains, locus YNL128W, strain TEP1, active compounds read low 0.995 | S. cerevisiae deletion strains, locus YNL153C, strain GIM3, active compounds read low 1 | S. cerevisiae deletion strains, locus YNL209W, strain ssb2, active compounds read low 1 | S. cerevisiae deletion strains, locus YNL233W, strain BNI4, active compounds read low 0.985 | S. cerevisiae deletion strains, locus YNL248C, strain rpa49, active compounds read low 0.991 | S. cerevisiae deletion strains, locus YNL250W, strain rad50, active compounds read low 1.02 | S. cerevisiae deletion strains, locus YNL271C, strain bni1, active compounds read low 1.02 | S. cerevisiae deletion strains, locus YNL298W, strain CLA4, active compounds read low 1.02 | S. cerevisiae deletion strains, locus YNL307C, strain MCK1, active compounds read low 1.04 | S. cerevisiae deletion strains, locus YNL322C, strain KRE1 (second series), active compounds read low 1.02 | S. cerevisiae deletion strains, locus YNL322C, strain KRE1, active compounds read low 1 | S. cerevisiae deletion strains, locus YNR049C, strain mso1, active compounds read low 1.01 | S. cerevisiae deletion strains, locus YNR052C, strain pop2, active compounds read low 1.03 | S. cerevisiae deletion strains, locus YOL006C, strain TOP1, active compounds read low 0.995 | S. cerevisiae deletion strains, locus YOL012C, strain htz1 1.66 | S. cerevisiae deletion strains, locus YOL147C, strain pex11, active compounds read low 1.03 | S. cerevisiae deletion strains, locus YOR001W, strain rrp6, active compounds read low 0.995 | S. cerevisiae deletion strains, locus YOR061W, strain CKA2, active compounds read low 0.995 | S. cerevisiae deletion strains, locus YOR069W, strain VPS5, active compounds read low 1.01 | S. cerevisiae deletion strains, locus YOR070C, strain gyp1, active compounds read low 1 | S. cerevisiae deletion strains, locus YOR080W, strain dia2, active compounds read low 1 | S. cerevisiae deletion strains, locus YOR083W, strain WHI5, active compounds read low 0.991 | S. cerevisiae deletion strains, locus YOR106W, strain vam3, active compounds read low 0.995 | S. cerevisiae deletion strains, locus YOR136W, strain idh2, active compounds read low 1.03 | S. cerevisiae deletion strains, locus YOR144C, strain elg1, active compounds read low 1.01 | S. cerevisiae deletion strains, locus YOR184W, strain ser1, active compounds read low 1.02 | S. cerevisiae deletion strains, locus YOR265W, strain rbl2, active compounds read low 1.01 | S. cerevisiae deletion strains, locus YOR270C, strain vph1, active compounds read low 1.05 | S. cerevisiae deletion strains, locus YOR290C, strain snf2, active compounds read low 0.984 | S. cerevisiae deletion strains, locus YOR316C, strain cot1, active compounds read low 1.02 | S. cerevisiae deletion strains, locus YPL051W, strain arl3, active compounds read low 1 | S. cerevisiae deletion strains, locus YPL055C, strain LGE1, active compounds read low 0.993 | S. cerevisiae deletion strains, locus YPL078C, strain atp4, active compounds read low 1.03 | S. cerevisiae deletion strains, locus YPL106C, strain sse1, active compounds read low 1.01 | S. cerevisiae deletion strains, locus YPL240C, strain hsp82, active compounds read low 1 | S. cerevisiae deletion strains, locus YPL241C, strain CIN2, active compounds read low 1.05 | S. cerevisiae deletion strains, locus YPR119W, strain clb2, active compounds read low 1.02 | S. cerevisiae deletion strains, locus YPR141C, strain kar3, active compounds read low 1.02 | S. cerevisiae deletion strains, locus YPR163C, strain tif3, active compounds read low 1.02 | S. cerevisiae deletion strains, locus YPR167C, strain met16, active compounds read low 1.02 | S. cerevisiae deletion strains, strain wtn01, active compounds read low 1.01 | S. cerevisiae strains, strain wild type, active compounds read low 1
